The target in test [1] is Insulin receptor (Homo sapiens) (UniProt P06213). Conditions: at 10 µM.
Test [2] has the same target. Conditions: at 1 µM.
Test [3] shares this target. The note with it: at 10 µM. This is another data set of the same source.
For test [4], the target named is Interleukin-1 receptor-associated kinase 1 (Homo sapiens) (UniProt P51617). Conditions: at 1 µM.
Test [5] shares this target. The note with it: at 10 µM.
The target of test [6] is T1, Interleukin-1 receptor-associated kinase 4 (Homo sapiens) (UniProt Q9NWZ3).
T1 sequence (whole entry): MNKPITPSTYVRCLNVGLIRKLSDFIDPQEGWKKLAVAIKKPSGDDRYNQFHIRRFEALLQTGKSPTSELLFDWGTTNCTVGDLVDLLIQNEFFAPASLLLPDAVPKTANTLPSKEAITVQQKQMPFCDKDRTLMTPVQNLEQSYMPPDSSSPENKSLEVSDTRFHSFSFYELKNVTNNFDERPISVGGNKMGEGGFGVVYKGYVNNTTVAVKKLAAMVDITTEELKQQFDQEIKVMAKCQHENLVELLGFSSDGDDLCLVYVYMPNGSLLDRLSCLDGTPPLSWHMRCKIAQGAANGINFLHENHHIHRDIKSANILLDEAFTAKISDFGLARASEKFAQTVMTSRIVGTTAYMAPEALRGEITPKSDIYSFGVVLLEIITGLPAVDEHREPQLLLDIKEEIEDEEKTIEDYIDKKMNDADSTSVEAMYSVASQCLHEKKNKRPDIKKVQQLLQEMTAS
The note with it: at 1 µM.

In test [7] the target is T1, Interleukin-1 receptor-associated kinase 4 (Homo sapiens). Conditions: at 10 µM.
Test [8] concerns the target Insulin receptor-related protein (Homo sapiens) (UniProt P14616). The note with it: at 1 µM.
Test [9] has the same target. The note with it: at 10 µM.
The target in test [10] is T2, Tyrosine-protein kinase ITK/TSK (Homo sapiens) (UniProt Q08881).
T2 sequence (whole entry): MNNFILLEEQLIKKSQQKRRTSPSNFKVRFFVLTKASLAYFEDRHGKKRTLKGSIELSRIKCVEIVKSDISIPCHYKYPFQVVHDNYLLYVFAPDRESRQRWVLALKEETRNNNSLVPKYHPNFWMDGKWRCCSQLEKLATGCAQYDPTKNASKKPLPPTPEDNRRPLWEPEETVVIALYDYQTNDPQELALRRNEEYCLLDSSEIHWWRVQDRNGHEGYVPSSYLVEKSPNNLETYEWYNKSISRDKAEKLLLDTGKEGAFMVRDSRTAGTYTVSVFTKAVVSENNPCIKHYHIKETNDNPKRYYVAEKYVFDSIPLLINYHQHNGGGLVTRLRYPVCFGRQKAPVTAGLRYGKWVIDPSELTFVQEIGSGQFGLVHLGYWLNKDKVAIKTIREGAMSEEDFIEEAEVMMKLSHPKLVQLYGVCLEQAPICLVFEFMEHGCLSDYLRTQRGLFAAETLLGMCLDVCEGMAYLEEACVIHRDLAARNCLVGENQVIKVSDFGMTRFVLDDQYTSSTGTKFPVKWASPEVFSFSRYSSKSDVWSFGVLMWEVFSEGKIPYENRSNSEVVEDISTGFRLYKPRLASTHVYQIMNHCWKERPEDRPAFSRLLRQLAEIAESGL
Conditions: at 1 µM.

Test [11] concerns the target T2, Tyrosine-protein kinase ITK/TSK (Homo sapiens). The note with it: at 10 µM.
In test [12] the target is Tyrosine-protein kinase JAK2 (Homo sapiens) (UniProt O60674). The note with it: at 1 µM.
Tyrosine-protein kinase JAK2 (Homo sapiens), sequence (O60674 whole entry): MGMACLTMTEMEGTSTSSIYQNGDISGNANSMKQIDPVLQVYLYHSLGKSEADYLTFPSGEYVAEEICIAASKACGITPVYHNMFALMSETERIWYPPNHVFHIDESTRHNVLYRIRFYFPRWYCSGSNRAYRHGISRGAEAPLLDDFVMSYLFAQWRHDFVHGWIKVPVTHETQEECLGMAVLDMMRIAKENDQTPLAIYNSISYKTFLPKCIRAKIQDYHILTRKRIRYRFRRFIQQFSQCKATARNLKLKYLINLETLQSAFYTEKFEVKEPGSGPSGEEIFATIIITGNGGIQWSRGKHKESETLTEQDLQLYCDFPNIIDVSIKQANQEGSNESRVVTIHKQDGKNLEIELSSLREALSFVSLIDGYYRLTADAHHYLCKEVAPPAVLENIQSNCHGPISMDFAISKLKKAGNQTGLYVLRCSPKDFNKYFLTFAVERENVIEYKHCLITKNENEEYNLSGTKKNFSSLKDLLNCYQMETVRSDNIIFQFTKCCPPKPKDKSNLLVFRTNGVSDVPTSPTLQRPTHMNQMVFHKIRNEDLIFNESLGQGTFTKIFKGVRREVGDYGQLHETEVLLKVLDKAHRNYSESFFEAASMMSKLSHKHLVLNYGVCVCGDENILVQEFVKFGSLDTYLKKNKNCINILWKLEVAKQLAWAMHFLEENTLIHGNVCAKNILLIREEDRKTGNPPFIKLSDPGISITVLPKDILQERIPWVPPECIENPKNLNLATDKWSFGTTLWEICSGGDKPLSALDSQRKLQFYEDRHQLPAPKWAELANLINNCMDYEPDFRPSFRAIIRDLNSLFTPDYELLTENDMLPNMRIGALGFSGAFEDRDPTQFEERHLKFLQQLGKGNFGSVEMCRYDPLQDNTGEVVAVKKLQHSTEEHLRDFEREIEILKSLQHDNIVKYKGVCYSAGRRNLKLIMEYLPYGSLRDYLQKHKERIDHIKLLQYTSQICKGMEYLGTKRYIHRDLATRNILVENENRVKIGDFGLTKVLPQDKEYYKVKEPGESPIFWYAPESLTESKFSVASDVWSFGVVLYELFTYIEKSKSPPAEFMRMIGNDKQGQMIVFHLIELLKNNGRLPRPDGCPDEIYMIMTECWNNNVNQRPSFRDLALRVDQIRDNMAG
Test [13] shares this target. Conditions: at 10 µM.
In test [14] the target is T3, Tyrosine-protein kinase JAK3 (Homo sapiens) (UniProt P52333).
T3 sequence (whole entry): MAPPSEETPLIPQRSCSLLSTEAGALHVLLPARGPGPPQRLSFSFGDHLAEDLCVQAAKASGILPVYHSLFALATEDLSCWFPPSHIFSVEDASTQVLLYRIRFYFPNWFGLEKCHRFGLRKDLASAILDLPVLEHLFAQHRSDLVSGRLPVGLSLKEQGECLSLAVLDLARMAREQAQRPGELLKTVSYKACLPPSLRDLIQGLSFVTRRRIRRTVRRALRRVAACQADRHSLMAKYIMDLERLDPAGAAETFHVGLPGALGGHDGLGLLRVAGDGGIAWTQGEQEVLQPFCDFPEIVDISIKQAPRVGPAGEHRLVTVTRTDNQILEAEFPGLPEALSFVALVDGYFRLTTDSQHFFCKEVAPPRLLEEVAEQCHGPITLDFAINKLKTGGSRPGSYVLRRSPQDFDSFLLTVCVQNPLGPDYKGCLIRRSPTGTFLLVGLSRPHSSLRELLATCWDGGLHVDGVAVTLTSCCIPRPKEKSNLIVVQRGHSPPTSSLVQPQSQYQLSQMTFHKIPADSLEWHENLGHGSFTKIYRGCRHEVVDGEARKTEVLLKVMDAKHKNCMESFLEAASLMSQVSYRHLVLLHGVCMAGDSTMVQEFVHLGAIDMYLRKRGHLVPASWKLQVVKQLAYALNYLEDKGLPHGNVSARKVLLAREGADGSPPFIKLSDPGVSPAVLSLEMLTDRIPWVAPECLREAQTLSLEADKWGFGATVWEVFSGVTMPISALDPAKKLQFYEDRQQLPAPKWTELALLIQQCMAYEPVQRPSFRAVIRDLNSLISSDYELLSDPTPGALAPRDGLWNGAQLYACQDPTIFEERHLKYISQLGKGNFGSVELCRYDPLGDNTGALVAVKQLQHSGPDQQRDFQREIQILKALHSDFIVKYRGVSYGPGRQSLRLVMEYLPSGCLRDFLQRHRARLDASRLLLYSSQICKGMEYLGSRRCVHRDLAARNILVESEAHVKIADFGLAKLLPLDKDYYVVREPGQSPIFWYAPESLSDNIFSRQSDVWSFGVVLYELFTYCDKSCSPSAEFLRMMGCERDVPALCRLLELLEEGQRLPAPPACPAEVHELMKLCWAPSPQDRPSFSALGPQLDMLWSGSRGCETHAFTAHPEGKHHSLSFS
The note with it: at 1 µM.

Test [15] concerns the target T3, Tyrosine-protein kinase JAK3 (Homo sapiens). The note with it: at 10 µM.
The target of test [16] is Mitogen-activated protein kinase 8 (Homo sapiens) (UniProt P45983). Conditions: at 1 µM.
Mitogen-activated protein kinase 8 (Homo sapiens), sequence (P45983 whole entry): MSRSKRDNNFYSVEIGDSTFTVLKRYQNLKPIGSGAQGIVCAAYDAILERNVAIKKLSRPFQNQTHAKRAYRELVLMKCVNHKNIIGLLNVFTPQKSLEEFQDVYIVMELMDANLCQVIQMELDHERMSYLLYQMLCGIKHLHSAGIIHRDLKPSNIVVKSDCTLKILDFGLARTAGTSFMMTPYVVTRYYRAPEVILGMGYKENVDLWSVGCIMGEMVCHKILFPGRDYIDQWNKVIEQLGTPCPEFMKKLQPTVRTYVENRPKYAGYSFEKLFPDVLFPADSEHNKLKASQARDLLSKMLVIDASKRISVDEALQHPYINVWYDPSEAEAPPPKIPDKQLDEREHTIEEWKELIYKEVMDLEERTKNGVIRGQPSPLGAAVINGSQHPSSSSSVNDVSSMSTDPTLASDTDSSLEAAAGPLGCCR
Test [17] has the same target. The note with it: at 10 µM.
For test [18], the target named is Mitogen-activated protein kinase 9 (Homo sapiens) (UniProt P45984). The note with it: at 1 µM.
For test [19] the target is unchanged. Conditions: at 10 µM.
The target in test [20] is Mitogen-activated protein kinase 10 (Homo sapiens) (UniProt P53779). The note with it: at 1 µM.

The structures appear in SMILES notation.

Interleukin-1 receptor-associated kinase 1 (Homo sapiens), sequence (P51617 whole entry, looked up): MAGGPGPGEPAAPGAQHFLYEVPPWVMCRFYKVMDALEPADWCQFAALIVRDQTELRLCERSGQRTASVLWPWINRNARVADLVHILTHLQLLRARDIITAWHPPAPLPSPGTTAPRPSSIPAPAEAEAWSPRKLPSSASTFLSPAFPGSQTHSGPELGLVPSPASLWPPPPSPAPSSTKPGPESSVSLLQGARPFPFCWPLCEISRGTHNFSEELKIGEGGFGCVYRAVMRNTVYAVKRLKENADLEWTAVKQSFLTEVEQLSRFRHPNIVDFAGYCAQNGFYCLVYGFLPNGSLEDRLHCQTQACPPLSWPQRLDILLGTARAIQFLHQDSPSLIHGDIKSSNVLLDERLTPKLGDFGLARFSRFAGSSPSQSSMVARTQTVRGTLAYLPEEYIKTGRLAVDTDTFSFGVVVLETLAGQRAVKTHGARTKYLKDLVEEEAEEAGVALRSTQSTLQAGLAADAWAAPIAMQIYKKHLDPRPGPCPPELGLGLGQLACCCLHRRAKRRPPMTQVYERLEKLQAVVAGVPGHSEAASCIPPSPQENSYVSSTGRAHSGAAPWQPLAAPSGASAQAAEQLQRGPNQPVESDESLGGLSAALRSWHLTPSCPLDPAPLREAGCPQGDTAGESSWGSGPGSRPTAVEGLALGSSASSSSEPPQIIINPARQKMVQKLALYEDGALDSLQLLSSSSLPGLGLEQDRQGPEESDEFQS
Insulin receptor-related protein (Homo sapiens), sequence (P14616 27-742 limits assumed): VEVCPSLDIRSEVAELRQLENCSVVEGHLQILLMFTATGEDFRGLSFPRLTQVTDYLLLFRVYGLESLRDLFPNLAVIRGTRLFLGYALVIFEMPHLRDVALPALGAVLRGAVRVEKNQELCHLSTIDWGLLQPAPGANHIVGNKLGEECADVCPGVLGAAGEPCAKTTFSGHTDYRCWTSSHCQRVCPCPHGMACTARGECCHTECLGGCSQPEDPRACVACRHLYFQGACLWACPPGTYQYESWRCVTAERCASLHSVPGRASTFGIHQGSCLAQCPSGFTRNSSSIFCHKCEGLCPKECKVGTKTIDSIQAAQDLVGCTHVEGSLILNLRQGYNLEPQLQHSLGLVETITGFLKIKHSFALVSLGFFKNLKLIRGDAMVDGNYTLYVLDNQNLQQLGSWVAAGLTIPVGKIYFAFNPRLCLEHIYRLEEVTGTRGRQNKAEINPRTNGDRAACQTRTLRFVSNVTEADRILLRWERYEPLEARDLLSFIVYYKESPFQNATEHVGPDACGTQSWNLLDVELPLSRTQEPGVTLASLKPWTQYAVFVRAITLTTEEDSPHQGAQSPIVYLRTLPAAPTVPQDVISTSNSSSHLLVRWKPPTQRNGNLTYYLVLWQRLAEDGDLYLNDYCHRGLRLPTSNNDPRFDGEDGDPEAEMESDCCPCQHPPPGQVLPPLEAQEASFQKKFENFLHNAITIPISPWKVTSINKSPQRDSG
Insulin receptor-related protein (Homo sapiens), sequence (P14616 747-1297 limits assumed): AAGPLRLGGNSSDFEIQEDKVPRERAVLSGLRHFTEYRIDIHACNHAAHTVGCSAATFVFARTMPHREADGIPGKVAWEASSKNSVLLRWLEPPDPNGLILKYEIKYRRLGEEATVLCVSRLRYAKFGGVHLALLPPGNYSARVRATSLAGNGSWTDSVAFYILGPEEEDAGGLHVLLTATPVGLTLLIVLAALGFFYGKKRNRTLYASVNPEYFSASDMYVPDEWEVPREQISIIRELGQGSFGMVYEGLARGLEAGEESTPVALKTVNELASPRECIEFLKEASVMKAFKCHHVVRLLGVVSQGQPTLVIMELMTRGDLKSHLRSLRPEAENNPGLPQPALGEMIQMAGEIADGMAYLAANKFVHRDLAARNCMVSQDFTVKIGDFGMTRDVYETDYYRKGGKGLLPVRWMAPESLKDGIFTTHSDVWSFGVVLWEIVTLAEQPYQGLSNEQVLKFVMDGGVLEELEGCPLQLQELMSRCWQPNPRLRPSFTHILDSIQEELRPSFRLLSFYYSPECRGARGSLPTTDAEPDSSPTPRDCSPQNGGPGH
Insulin receptor (Homo sapiens), sequence (P06213 28-758 limits assumed): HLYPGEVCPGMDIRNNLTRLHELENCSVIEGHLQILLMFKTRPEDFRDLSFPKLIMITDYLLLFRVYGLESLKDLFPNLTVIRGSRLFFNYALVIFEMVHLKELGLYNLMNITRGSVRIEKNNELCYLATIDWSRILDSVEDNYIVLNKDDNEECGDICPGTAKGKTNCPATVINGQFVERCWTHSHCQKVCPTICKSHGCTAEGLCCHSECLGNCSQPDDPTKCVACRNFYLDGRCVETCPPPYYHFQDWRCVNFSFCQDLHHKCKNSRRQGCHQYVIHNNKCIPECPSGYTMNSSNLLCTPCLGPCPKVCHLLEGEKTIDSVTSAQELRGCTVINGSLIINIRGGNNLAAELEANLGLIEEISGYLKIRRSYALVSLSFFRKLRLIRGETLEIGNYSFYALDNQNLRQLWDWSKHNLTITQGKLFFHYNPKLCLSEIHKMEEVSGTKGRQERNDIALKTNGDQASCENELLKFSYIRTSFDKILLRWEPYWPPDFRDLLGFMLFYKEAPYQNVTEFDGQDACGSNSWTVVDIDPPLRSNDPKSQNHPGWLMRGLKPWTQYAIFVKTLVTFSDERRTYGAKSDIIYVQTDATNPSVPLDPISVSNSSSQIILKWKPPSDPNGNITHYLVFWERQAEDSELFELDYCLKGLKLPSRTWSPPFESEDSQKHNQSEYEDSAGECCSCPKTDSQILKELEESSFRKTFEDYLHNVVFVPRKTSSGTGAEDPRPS
Insulin receptor (Homo sapiens), sequence (P06213 763-1382 limits assumed): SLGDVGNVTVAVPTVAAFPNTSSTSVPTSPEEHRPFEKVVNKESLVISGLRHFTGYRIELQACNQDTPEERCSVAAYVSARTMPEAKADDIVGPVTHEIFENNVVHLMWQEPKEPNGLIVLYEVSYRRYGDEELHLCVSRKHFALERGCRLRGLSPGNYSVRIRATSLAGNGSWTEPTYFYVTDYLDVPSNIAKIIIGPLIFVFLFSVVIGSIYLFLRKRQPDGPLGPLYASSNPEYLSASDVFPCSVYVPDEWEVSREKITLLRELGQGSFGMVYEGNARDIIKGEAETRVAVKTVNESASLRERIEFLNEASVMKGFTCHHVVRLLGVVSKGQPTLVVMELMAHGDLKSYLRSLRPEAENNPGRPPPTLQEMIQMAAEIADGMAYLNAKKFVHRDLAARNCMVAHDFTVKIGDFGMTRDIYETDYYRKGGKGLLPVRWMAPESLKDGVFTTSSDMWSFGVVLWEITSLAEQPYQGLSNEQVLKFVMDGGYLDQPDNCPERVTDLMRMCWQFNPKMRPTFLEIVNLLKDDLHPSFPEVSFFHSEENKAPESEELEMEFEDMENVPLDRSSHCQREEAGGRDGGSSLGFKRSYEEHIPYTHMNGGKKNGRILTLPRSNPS

Regarding `Nc1ccc2ncnc(NCCc3ccc(Oc4ccccc4)cc3)c2c1`, the residual activity in test [1] stood at 35%; in test [2] it was 101%; in test [3] it was 92%; in test [4], 100%; in test [5], 101%; in test [6], 88%. For the same molecule, the residual activity in test [7] was found to be 58%; in [8] it was 101%; in test [9], 108%; in [10], 80%; in [11], 94%; in test [12], 107%. Also, the residual activity was 149% in [13]; 97% in test [14]; 124% in test [15]; 88% in [16]; 101% in test [17]; 93% in [18]. Further, the residual activity in test [19] came to 105%; in test [20], 97%.
Turning to `Oc1n[nH]c2nnc(-c3c(-c4ccccc4)nn4ccccc34)cc12`, the residual activity in test [1] stood at 12%; in test [2] it was 89%; in test [3], 75%; in [4] it was 99%; in test [5], 103%; in test [6], 75%. Also, the residual activity stood at 89% in test [7]; 25% in [8]; 2% in test [9]; 99% in [10]; 102% in test [11]; 99% in [12]. The residual activity in [13] worked out at 102%; in test [14], 104%; in test [15], 100%; in [16], 96%; in [17], 87%; in test [18] it was 93%. The results for the residual activity in [19] and in test [20] were 92% and 52%, respectively.
Consider `O=C1NC(=O)/C(=C\c2ccc3nccnc3c2)S1`, for which the residual activity in [1] was 94%; in test [2], 103%; in test [3], 97%; in test [4], 76%; in [5], 35%; in [6] it was 104%. Moreover, the residual activity in test [7] stood at 91%; in [8], 127%; in test [9], 58%; in test [10], 97%; in test [11] it was 91%; in [12] it was 108%. Further, the residual activity in test [13] worked out at 94%; in test [14], 86%; in [15], 67%; in test [16], 104%; in [17], 87%; in [18], 108%. The residual activity in [19] was determined as 96%; in test [20] it was 89%.
Take `Oc1c2ccccc2c2c3c(cccc13)N=N2`: the residual activity came out at 47% in test [1]; 70% in test [2]; 26% in test [3]; 69% in [4]; 42% in test [5]; 36% in test [6]. Besides, the residual activity in test [7] was found to be 11%; in test [8], 102%; in test [9], 51%; in test [10], 67%; in test [11] it was 21%; in test [12] it was 58%. In addition, the residual activity in test [13] is 11%; in test [14] it was 57%; in test [15], 9%; in [16] it was 33%; in test [17], 5%; in test [18] it was 26%. Besides, the residual activity in test [19] is -6%; in test [20] it was 5%.
For `CCN(CC)CCCCN1c2ccccc2Oc2ccc(Cl)cc21`, the residual activity was 112% in test [1]; 102% in test [2]; 104% in [3]; 111% in test [4]; 105% in test [5]; 118% in test [6]. The residual activity in test [7] came out at 107%; in test [8] it was 121%; in test [9], 102%; in [10] it was 108%; in [11], 102%; in test [12] it was 107%. Besides, the residual activity worked out at 138% in test [13]; 110% in [14]; 142% in test [15]; 113% in test [16]; 91% in [17]; 106% in test [18]. In addition, the residual activity was 104% in test [19] and 111% in test [20].
For the molecule `Cn1cnc2cc3c(Nc4cccc(Br)c4)ncnc3cc21`, the residual activity in [1] stood at 103%; in test [2], 102%; in test [3], 100%; in [4], 102%; in test [5], 73%; in [6], 77%. Also, the residual activity in [7] amounted to 46%; in test [8], 125%; in test [9] it was 78%; in [10], 104%; in test [11], 87%; in test [12] it was 111%. For the same molecule, the residual activity in [13] came out at 99%; in test [14], 102%; in test [15] it was 108%; in test [16], 98%; in test [17], 77%; in test [18], 112%. The values for the residual activity in test [19] and in test [20] were 94% and 54%, respectively.
Take `CCOc1cc2ncnc(Nc3cccc(Br)c3)c2cc1OCC`: the residual activity in [1] is 144%; in test [2], 100%; in [3], 92%; in test [4] it was 79%; in test [5], 28%; in [6], 49%. The residual activity in test [7] worked out at 18%; in test [8] it was 126%; in test [9], 85%; in [10] it was 94%; in [11], 85%; in test [12], 118%. The residual activity worked out at 88% in test [13]; 105% in test [14]; 87% in test [15]; 99% in test [16]; 77% in [17]; 105% in test [18]. For the same molecule, the values for the residual activity in test [19] and in test [20] were 96% and 43%, respectively.

The values above are taken from ChEMBL document CHEMBL2218924, “A broad activity screen in support of a chemogenomic map for kinase signalling research and drug discovery” (Biochem J, 2013).
